# Measured values: PubChem BioAssay AID1159580 (chemical genetic matrix, 2015)
# Out of some 5,500 compounds screened, about 2,000 (36%) were called active. Roughly 18% stayed inconclusive and do not appear here. Some of the results follow. Values without a mark were called inactive. Rule as the data show it: active = normalized growth mostly below about 0.91 (no sharp cut-off); inconclusive = no clear call, values can overlap the other calls; inactive = mostly above about 0.92.
# Experiment: chemical genetic growth profiling, strain panel (AID 1159580);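 also: tested at 20 µM; growth read once vehicle control cultures reached saturation at 30 °C; 1 = growth at the plate median or of vehicle wells; lower values mean less growth of the strain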
# Conditions: growth OD
compound,measurement,setting,value
CCC(=O)O[C@H]1CCC2C3CCc4cc(O)ccc4C3CC[C@@]21C (some centres undefined),normalized growth,"S. cerevisiae deletion strains, locus YJL187C, strain SWE1, stronger effect = lower value",0.995
same,normalized growth,"S. cerevisiae deletion strains, locus YJR043C, strain POL32, stronger effect = lower value",0.974
same,normalized growth,"S. cerevisiae deletion strains, locus YJR066W, strain TOR1, stronger effect = lower value",0.728 (active)
same,normalized growth,"S. cerevisiae deletion strains, locus YJR075W, strain HOC1, stronger effect = lower value",0.948
same,normalized growth,"S. cerevisiae deletion strains, locus YKL009W, strain mrt4, stronger effect = lower value",0.986
same,normalized growth,"S. cerevisiae deletion strains, locus YKL068W, stronger effect = lower value",1
same,normalized growth,"S. cerevisiae deletion strains, locus YKL085W, strain MDH1 (second series), stronger effect = lower value",0.936
same,normalized growth,"S. cerevisiae deletion strains, locus YKL085W, strain MDH1, stronger effect = lower value",0.936
same,normalized growth,"S. cerevisiae deletion strains, locus YKL160W, strain elf1, stronger effect = lower value",0.984
same,normalized growth,"S. cerevisiae deletion strains, locus YKL190W, strain CNB1, stronger effect = lower value",1
same,normalized growth,"S. cerevisiae deletion strains, locus YKR001C, strain vps1, stronger effect = lower value",0.927
same,normalized growth,"S. cerevisiae deletion strains, locus YKR026C, strain gcn3, stronger effect = lower value",0.971
same,normalized growth,"S. cerevisiae deletion strains, locus YKR091W, strain srl3, stronger effect = lower value",0.964
same,normalized growth,"S. cerevisiae deletion strains, locus YLL001W, strain dnm1, stronger effect = lower value",0.997
same,normalized growth,"S. cerevisiae deletion strains, locus YLL026W, stronger effect = lower value",1
same,normalized growth,"S. cerevisiae deletion strains, locus YLL041C, strain sdh2, stronger effect = lower value",1.01
same,normalized growth,"S. cerevisiae deletion strains, locus YLR027C, strain aat2, stronger effect = lower value",0.966
same,normalized growth,"S. cerevisiae deletion strains, locus YLR039C, strain RIC1, stronger effect = lower value",0.771
same,normalized growth,"S. cerevisiae deletion strains, locus YLR058C, strain SHM2, stronger effect = lower value",0.871 (active)
same,normalized growth,"S. cerevisiae deletion strains, locus YLR102C, strain apc9, stronger effect = lower value",1
same,normalized growth,"S. cerevisiae deletion strains, locus YLR113W, strain HOG1, stronger effect = lower value",0.287 (active)
same,normalized growth,"S. cerevisiae deletion strains, locus YLR221C, strain rsa3, stronger effect = lower value",0.967
same,normalized growth,"S. cerevisiae deletion strains, locus YLR258W, strain gsy2, stronger effect = lower value",1
same,normalized growth,"S. cerevisiae deletion strains, locus YLR262C, strain YPT6 (second series), stronger effect = lower value",0.676 (active)
same,normalized growth,"S. cerevisiae deletion strains, locus YLR262C, strain YPT6, stronger effect = lower value",0.797
same,normalized growth,"S. cerevisiae deletion strains, locus YLR268W, strain sec22, stronger effect = lower value",0.991
same,normalized growth,"S. cerevisiae deletion strains, locus YLR320W, strain mms22, stronger effect = lower value",0.969
same,normalized growth,"S. cerevisiae deletion strains, locus YLR330W, strain CHS5, stronger effect = lower value",0.984
same,normalized growth,"S. cerevisiae deletion strains, locus YLR342W, strain FKS1 (second series), stronger effect = lower value",0.785 (active)
same,normalized growth,"S. cerevisiae deletion strains, locus YLR342W, strain FKS1, stronger effect = lower value",0.972
same,normalized growth,"S. cerevisiae deletion strains, locus YLR357W, strain rsc2, stronger effect = lower value",0.954
same,normalized growth,"S. cerevisiae deletion strains, locus YLR370C, strain arc18, stronger effect = lower value",0.975
same,normalized growth,"S. cerevisiae deletion strains, locus YLR371W, strain rom2, stronger effect = lower value",1
same,normalized growth,"S. cerevisiae deletion strains, locus YLR384C, strain iki3, stronger effect = lower value",0.994
same,normalized growth,"S. cerevisiae deletion strains, locus YLR418C, strain cdc73, stronger effect = lower value",0.937
same,normalized growth,"S. cerevisiae deletion strains, locus YML016C, strain PPZ1, stronger effect = lower value",0.997
same,normalized growth,"S. cerevisiae deletion strains, locus YML032C, strain rad52, stronger effect = lower value",0.985
same,normalized growth,"S. cerevisiae deletion strains, locus YML120C, strain ndi1, stronger effect = lower value",0.881 (active)
same,normalized growth,"S. cerevisiae deletion strains, locus YML124C, strain tub3, stronger effect = lower value",1
same,normalized growth,"S. cerevisiae deletion strains, locus YMR058W, strain fet3, stronger effect = lower value",0.977
same,normalized growth,"S. cerevisiae deletion strains, locus YMR078C, strain ctf18, stronger effect = lower value",1.02
same,normalized growth,"S. cerevisiae deletion strains, locus YMR125W, strain sto1, stronger effect = lower value",0.982
same,normalized growth,"S. cerevisiae deletion strains, locus YMR129W, stronger effect = lower value",0.979
same,normalized growth,"S. cerevisiae deletion strains, locus YMR205C, strain PFK2, stronger effect = lower value",0.929
same,normalized growth,"S. cerevisiae deletion strains, locus YMR223W, strain ubp8, stronger effect = lower value",0.956
same,normalized growth,"S. cerevisiae deletion strains, locus YMR231W, strain pep5, stronger effect = lower value",1.01
same,normalized growth,"S. cerevisiae deletion strains, locus YMR307W, strain GAS1, stronger effect = lower value",0.766
same,normalized growth,"S. cerevisiae deletion strains, locus YNL067W, strain RPL9B, stronger effect = lower value",0.974
same,normalized growth,"S. cerevisiae deletion strains, locus YNL071W, strain lat1, stronger effect = lower value",0.969
same,normalized growth,"S. cerevisiae deletion strains, locus YNL183C, strain NPR1, stronger effect = lower value",0.755 (active)
same,normalized growth,"S. cerevisiae deletion strains, locus YNL209W, strain ssb2, stronger effect = lower value",0.984
same,normalized growth,"S. cerevisiae deletion strains, locus YNL233W, strain BNI4, stronger effect = lower value",0.784 (active)
same,normalized growth,"S. cerevisiae deletion strains, locus YNL248C, strain rpa49, stronger effect = lower value",0.991
same,normalized growth,"S. cerevisiae deletion strains, locus YNL250W, strain rad50, stronger effect = lower value",0.998
same,normalized growth,"S. cerevisiae deletion strains, locus YNL271C, strain bni1, stronger effect = lower value",1.01
same,normalized growth,"S. cerevisiae deletion strains, locus YNL298W, strain CLA4, stronger effect = lower value",0.999
same,normalized growth,"S. cerevisiae deletion strains, locus YNL307C, strain MCK1, stronger effect = lower value",0.935
same,normalized growth,"S. cerevisiae deletion strains, locus YNL322C, strain KRE1 (second series), stronger effect = lower value",0.977
same,normalized growth,"S. cerevisiae deletion strains, locus YNR049C, strain mso1, stronger effect = lower value",0.986
same,normalized growth,"S. cerevisiae deletion strains, locus YNR052C, strain pop2, stronger effect = lower value",1
same,normalized growth,"S. cerevisiae deletion strains, locus YOL006C, strain TOP1, stronger effect = lower value",0.958
same,normalized growth,"S. cerevisiae deletion strains, locus YOL012C, strain htz1",1.25
same,normalized growth,"S. cerevisiae deletion strains, locus YOL147C, strain pex11, stronger effect = lower value",1
same,normalized growth,"S. cerevisiae deletion strains, locus YOR001W, strain rrp6, stronger effect = lower value",0.98
same,normalized growth,"S. cerevisiae deletion strains, locus YOR061W, strain CKA2, stronger effect = lower value",0.935
same,normalized growth,"S. cerevisiae deletion strains, locus YOR069W, strain VPS5, stronger effect = lower value",0.996
same,normalized growth,"S. cerevisiae deletion strains, locus YOR070C, strain gyp1, stronger effect = lower value",1
same,normalized growth,"S. cerevisiae deletion strains, locus YOR080W, strain dia2, stronger effect = lower value",0.979
same,normalized growth,"S. cerevisiae deletion strains, locus YOR083W, strain WHI5, stronger effect = lower value",0.976
same,normalized growth,"S. cerevisiae deletion strains, locus YOR106W, strain vam3, stronger effect = lower value",0.978
same,normalized growth,"S. cerevisiae deletion strains, locus YOR136W, strain idh2, stronger effect = lower value",1.02
same,normalized growth,"S. cerevisiae deletion strains, locus YOR144C, strain elg1, stronger effect = lower value",1.01
same,normalized growth,"S. cerevisiae deletion strains, locus YOR184W, strain ser1, stronger effect = lower value",0.96
same,normalized growth,"S. cerevisiae deletion strains, locus YOR231W, strain MKK1, stronger effect = lower value",0.483 (active)
same,normalized growth,"S. cerevisiae deletion strains, locus YOR265W, strain rbl2, stronger effect = lower value",0.994
same,normalized growth,"S. cerevisiae deletion strains, locus YOR270C, strain vph1, stronger effect = lower value",0.911
same,normalized growth,"S. cerevisiae deletion strains, locus YOR290C, strain snf2, stronger effect = lower value",0.939
same,normalized growth,"S. cerevisiae deletion strains, locus YOR316C, strain cot1, stronger effect = lower value",1.01
same,normalized growth,"S. cerevisiae deletion strains, locus YPL051W, strain arl3, stronger effect = lower value",1
same,normalized growth,"S. cerevisiae deletion strains, locus YPL078C, strain atp4, stronger effect = lower value",0.992
same,normalized growth,"S. cerevisiae deletion strains, locus YPL106C, strain sse1, stronger effect = lower value",0.839 (active)
same,normalized growth,"S. cerevisiae deletion strains, locus YPL240C, strain hsp82, stronger effect = lower value",1
same,normalized growth,"S. cerevisiae deletion strains, locus YPL256C, strain CLN2, stronger effect = lower value",0.643 (active)
same,normalized growth,"S. cerevisiae deletion strains, locus YPR119W, strain clb2, stronger effect = lower value",0.995
same,normalized growth,"S. cerevisiae deletion strains, locus YPR141C, strain kar3, stronger effect = lower value",1.02
same,normalized growth,"S. cerevisiae deletion strains, locus YPR163C, strain tif3, stronger effect = lower value",1.02
same,normalized growth,"S. cerevisiae deletion strains, locus YPR167C, strain met16, stronger effect = lower value",1.01
same,normalized growth,"S. cerevisiae deletion strains, strain wtn01, stronger effect = lower value",1
same,normalized growth,"S. cerevisiae strains, strain wild type, stronger effect = lower value",0.884 (active)
